These results are taken from ChEMBL document CHEMBL1157539, “Thousands of chemical starting points for antimalarial lead identification” (Nature, 2010).

Common to all, as to type: functional
Test [1] deals with Plasmodium falciparum. As to the kind of experiment: GSK_TCMDC: Inhibition of Plasmodium falciparum 3D7 in whole red blood cells, using parasite LDH activity as an index of growth. Test compounds present at 2uM.
Test [2] relates to Plasmodium falciparum. As to the kind of experiment: GSK_TCMDC: Inhibition of Plasmodium falciparum Dd2 in whole red blood cells, using parasite LDH activity as an index of growth. Test compounds present at 2uM.
Test [3] relates to HepG2. Description: GSK_TCMDC: Percent inhibition of human HepG2 cell line. Test compounds present at 10uM.

In the case of `CC(C)CCn1c(Sc2ccc(C#N)c([N+](=O)[O-])c2)nnc1-c1cccc(Cl)c1`, the results for the Inhibition in test [1], in test [2] and in test [3] were 96%, 82% and 33%, respectively.
Regarding `O=C(c1ccc(Cl)cc1)N1CCOC(CCN2CCC(c3ccccc3)CC2)(c2ccc(Cl)c(Cl)c2)C1` (stereo unspecified), the Inhibition is given as 98% in test [1], 68% in test [2] and 19% in test [3].
For the molecule `O=C(O)C(F)(F)F.OCC1CCN(Cc2ccc(-c3cccc(-c4nc5cc(C(F)(F)F)ccc5[nH]4)c3)cc2)CC1`, the figures for the Inhibition in test [1], in test [2] and in test [3] were 99%, 73% and 19%, respectively.
In the same order, the values of `CN1CCC(c2cc3c(cc2Br)CCN3C(=O)Nc2ccc(-c3ccncc3)c(Cl)c2)CC1` are 91%, 0% and 26%.
In the same order, the values of `COc1ccc(CCNC(=O)c2ccccc2O)cc1-c1ccc(C(C)(C)C)cc1` are 95%, 96% and 25%.
In the same order, the values of `FC(F)(F)c1ccc2[nH]c(-c3cccc(-c4cccc(CNCCc5ccncc5)c4)c3)nc2c1.O=C(O)C(F)(F)F` are 99%, 97% and 31%.
Regarding `CCCNCc1c(O)ccc2c(CNCCC)c(O)ccc12.Cl`, the Inhibition in test [1] was found to be 100%; in test [2] it was 9%; in test [3], 24%.
In the same order, the values of `CCCCN1CCN(CCCCNc2c3ccccc3nc3ccccc23)CC1.Cl` are 100%, 5% and 27%.
For `COc1ccc(NC(=O)NC2CCN(CCCOc3cc(C)nc4ccccc34)CC2)cc1OC`, the Inhibition in test [1] worked out at 97%; in test [2] it was 9%; in test [3] it was 3%.
`Cc1[nH]c2ccc(C#N)cc2c(=O)c1Br`: the Inhibition in test [1] is 91%; in test [2], 61%; in test [3] it was 2%.
In the same order, the values of `O=C(O)C(F)(F)F.Oc1ccc(CN2CCC(NCc3cccc4ccccc34)CC2)cc1` are 97%, 8% and 8%.
In the same order, the values of `Cc1cccc(NC(=O)NC2CCN(CCCCCNC(=O)/C=C/c3ccc(Cl)c(Cl)c3)CC2)c1` are 100%, 21% and 34%.
With `CCc1ccc(C2CCN(CCCCNC(=O)c3ccc(NC(=O)c4ccc(Cl)cc4)cc3)CC2)c(OC(C)=O)c1`, the figures for the Inhibition in test [1], in test [2] and in test [3] were 91%, 100% and 48%, respectively.
Turning to `COCCNCc1nc(-c2ccc3c(Nc4ccc(F)c(O)c4)ccnc3c2)cs1`, the figures for the Inhibition in test [1], in test [2] and in test [3] were 100%, 99% and 0%, respectively.
In the same order, the values of `COc1cc(C(=O)N2CCC(CCN3CCC4(CC3)CN(S(C)(=O)=O)c3ccccc34)CC2Cc2ccc(Cl)c(Cl)c2)cc(OC)c1OC.Cl` (stereo unspecified) are 100%, 99% and 29%.
In the case of `N#Cc1cccc(NC(=O)NC2CCN(CCCCCNC(=O)C3CC3c3ccc(Cl)c(Cl)c3)CC2)c1` (stereo unspecified), the values for the Inhibition in test [1], in test [2] and in test [3] were 100%, 0% and 36%, respectively.
In the same order, the values of `Oc1ccc2[nH]c(-c3cccc(F)c3)nc2c1CN1CCCC1` are 100%, 47% and 0%.
In the same order, the values of `Cc1cc(N[C@@H](CC(C)C)C(=O)NCCOc2ccccc2)nc(NCCc2ccccc2)n1.O=C(O)C(F)(F)F` are 94%, 29% and 13%.
In the same order, the values of `NC(=O)c1ccccc1OCC(=O)Nc1cccc(-c2ccc(-c3nc4ccccc4[nH]3)cc2)c1` are 95%, 46% and 66%.
For the molecule `Cc1ccc(S(=O)(=O)N(CCCNCc2cccc(O)c2)c2ccccc2)cc1`, the Inhibition in test [1] came out at 95%; in test [2], 94%; in test [3] it was 6%.
Turning to `Cc1ccc(NC(=O)c2ccc(CN3CCCN(CC4CCCCC4)CC3)cc2)cc1F.O=C(O)C(F)(F)F`, the Inhibition in test [1] stood at 92%; in test [2] it was 61%; in test [3], 51%.
In the same order, the values of `Cc1cccc2nc(-c3ccc(-c4cccc(NC(=O)Nc5ccc(F)c(F)c5F)c4)cc3)[nH]c12` are 100%, 89% and 40%.
In the same order, the values of `Cc1cccc2nc(-c3cccc(-c4ccc(NC(=O)Cc5c[nH]cn5)cc4)c3)[nH]c12` are 100%, 93% and 4%.
In the same order, the values of `CN(C)CCN1CCN(Cc2cccc(-c3csc(-c4nc5ccccc5[nH]4)c3)c2)CC1.O=C(O)C(F)(F)F` are 100%, 97% and 28%.
For the molecule `CCc1cccc(NC(=O)/C=C/c2ccc3c(c2)CN(C)CC3)c1`, the Inhibition is given as 94% in test [1], 91% in test [2] and 8% in test [3].
In the same order, the values of `Nc1cc(-c2cccc(Cl)c2)nn1-c1ccnc2cc(Cl)ccc12` are 99%, 33% and 0%.
In the same order, the values of `Cl.O=C(NCCCCN1CCC(c2ccc3ccccc3c2O)CC1)c1ccc(-c2ccc(Cl)cc2)cc1` are 100%, 99% and 84%.
In the same order, the values of `O=C1C(c2ccccc2)=C(Nc2ccc(Cl)cc2)c2ccccc21` are 91%, 59% and 5%.
For the molecule `CCN(C(=O)CSc1cc(C)c2cc(C)cc(C)c2n1)C1CCS(=O)(=O)C1` (stereo unspecified), the Inhibition came to 97% in test [1], 82% in test [2] and 5% in test [3].
In the case of `Cc1c(CN2CCC(N3CCC(C(=O)NC4CC4)CC3)CC2)[nH]c2c(Cl)cccc12`, the results for the Inhibition in test [1], in test [2] and in test [3] were 92%, 3% and 22%, respectively.
For the molecule `CN(Cc1cccc(F)c1)C1CCN(c2cc(NC(=O)c3ccc(F)cc3)ccn2)CC1.O=C(O)C(F)(F)F`, the values for the Inhibition in test [1], in test [2] and in test [3] were 95%, 36% and 0%, respectively.
With `COc1ccccc1C1CCN(C2CCC(NC(=O)/C=C/c3ccc4c(c3)OC(F)(F)O4)CC2)CC1` (stereo unspecified), the Inhibition was found to be 98% in test [1], 31% in test [2] and 52% in test [3].
In the same order, the values of `CCCC1(NC[C@@H](O)[C@H](Cc2ccccc2)NC(=O)c2cc(NCC)cc(N3CCCCS3(=O)=O)c2)CCC1.Cl` are 100%, 86% and 0%.
Regarding `CCC(C)NCc1c(O)ccc2c(CNC(C)CC)c(O)ccc12.Cl` (stereo unspecified), the figures for the Inhibition in test [1], in test [2] and in test [3] were 100%, 31% and 14%, respectively.
In the same order, the values of `CCc1c(C)c2ccc3c(c2oc1=O)CN(CCc1ccc(F)cc1)CO3` are 94%, 85% and 0%.
In the same order, the values of `Nc1cccc(CNCc2cccc(-c3ccc(-c4nc5ccccc5[nH]4)cc3)c2)c1.O=C(O)C(F)(F)F` are 100%, 92% and 0%.
For `Cc1ccc(CCC(C)NCC(O)c2cccc(Cl)c2)cc1` (stereo unspecified), the Inhibition in test [1] is 97%; in test [2] it was 97%; in test [3] it was 2%.
`Cc1noc(C)c1-c1cccc(C(=O)NC2CCN(CCNC(=O)C(c3ccccc3)c3ccccc3)CC2)c1.O=C(O)C(F)(F)F`: the Inhibition in test [1] turned out to be 85%; in test [2], 74%; in test [3], 27%.
In the same order, the values of `COc1ccc2ncc(F)c(CCN3CCC(NCc4cc(Br)c5c(c4)OCCO5)CC3)c2n1.Cl` are 100%, 94% and 26%.
In the same order, the values of `O=C(/C=C/c1ccc(Br)cc1)NCCCCCN1CCC(c2c[nH]c3ccccc23)CC1` are 99%, 19% and 73%.
Take `Cc1cc(F)ccc1-c1nc(Nc2ccncc2)c2ccn(C)c2n1`: the Inhibition in test [1] was 89%; in test [2], 8%; in test [3], 9%.
In the same order, the values of `Br.Oc1ccc(CCNCCCCCCNCCCc2ccc(Cl)cc2)cc1O` are 87%, 3% and 13%.
In the same order, the values of `Cc1nc2ccccc2n1C1CC2CCC(C1)N2CCCC1(c2ccccc2)CCN(C(=O)OCc2ccccc2)CC1.O=CO` (stereo unspecified) are 90%, 29% and 46%.
Turning to `O=C(C1CC1)N1c2ccccc2CCc2ccccc21`, the Inhibition in test [1] is given as 98%; in test [2] it was 57%; in test [3], 40%.
Turning to `COc1ccc(NC(=O)Nc2nc3ccccc3s2)cc1N1CCN(C)CC1`, the Inhibition is on record as 95% in test [1], 22% in test [2] and 6% in test [3].
In the same order, the values of `Cl.N#Cc1ccc2c(c1)CCN(CCC1CCC(NC(=O)/C=C/c3ccc4[nH]ccc4c3)CC1)CC2` (stereo unspecified) are 93%, 27% and 2%.
As to `CN(C)CC(=O)NCC(NCCCNc1cc(=O)c2ccccc2[nH]1)c1cc(Br)cc(Br)c1` (stereo unspecified), the Inhibition in test [1] is reported as 98%; in test [2], 2%; in test [3] it was 6%.
In the same order, the values of `Cc1ccc(NC(=O)C(C)Sc2nnc(-c3ccccc3Br)[nH]2)cc1` (stereo unspecified) are 89%, 90% and 2%.
In the same order, the values of `O=C(NCC1CCN(CCN2CCC(c3cn(CCO)c4ccccc34)CC2)CC1)c1ccc(-c2ccc(C(F)(F)F)cc2)cc1` are 100%, 100% and 100%.
For the molecule `O=C(Nc1cccc(-c2cccc(-c3nc4cc(C(F)(F)F)ccc4[nH]3)c2)c1)c1cccnc1`, the Inhibition in test [1] came to 100%; in test [2] it was 70%; in test [3], 57%.
In the same order, the values of `Cc1cc(C)cc(OCC(O)CN(Cc2cc(Cl)cc(Cl)c2)C(=O)Nc2ccc(Cl)cc2)c1` (stereo unspecified) are 97%, 43% and 0%.
In the same order, the values of `CCCCNCc1ccc(-c2nc(CN(CCCN3CCN(C)CC3)C(=O)Nc3cccc(Cl)c3)cs2)cc1.O=C(O)C(F)(F)F` are 99%, 73% and 35%.
In the same order, the values of `CN1CCN(c2ccc(Nc3c(C(N)=O)cnc4cc(-c5ccoc5)ccc34)cc2)CC1.Cl` are 100%, 99% and 14%.
With `COc1cc(OC)nc(C(Sc2ccc(NC(=O)c3cccs3)cc2)c2ccccc2)n1` (stereo unspecified), the Inhibition in test [1] was determined as 97%; in test [2], 96%; in test [3], 7%.
In the same order, the values of `COc1ccc(CNC(=O)c2cc3c(=O)n4ccccc4nc3n(CCc3ccccc3)c2=N)cc1` are 99%, 22% and 26%.
In the same order, the values of `CO/C(=C\C=C\c1cc2cc(Cl)c(Cl)cc2[nH]1)C(=O)NCCCN1CCN(C2CCCCC2)CC1` are 99%, 97% and 60%.
In the same order, the values of `O=C(C1CCN(c2nnnn2-c2ccccc2)CC1)N1CCc2ccccc2C1` are 97%, 97% and 0%.
On to `CC(C)(Oc1c(C2CCN(CCCCNC(=O)c3ccc(-c4ccc(C#N)cc4)cc3)CC2)ccc2c1CCCC2)C(N)=O`, for which the Inhibition amounted to 100% in test [1], 82% in test [2] and 34% in test [3].
In the same order, the values of `CC(CN1CCN(C)CC1)C(=O)Nc1cccc(-c2ccc(-c3nc4ccccc4[nH]3)s2)c1` (stereo unspecified) are 97%, 59% and 2%.
With `COc1ccc(CNC2CCN(C)CC2)cc1-c1ccc(S(=O)(=O)NCc2ccccc2)cc1.O=C(O)C(F)(F)F`, the Inhibition came out at 100% in test [1], 99% in test [2] and 56% in test [3].
In the same order, the values of `CN1CCC(NC(=O)c2cc(Oc3ccc4c(c3)CCN4C(=O)Nc3cccc(C(F)(F)F)c3)ccn2)CC1.O=C(O)C(F)(F)F` are 92%, 17% and 16%.
In the same order, the values of `O=C(N[C@@H](CC1CCCCC1)C(=O)NCCN1CCCCC1)c1ccc(O)c(-c2cccc(C(F)(F)F)c2)c1` are 99%, 97% and 0%.
